# Reference: paper PMC4601081
# Assays:
# Assay in all cases: cross-link between two proteins; cross-linking mass spectrometry
# [1] = molecular target: 26S proteasome regulatory subunit RPN7 (UniProt Q06103)
# [2] = molecular target: 26S proteasome regulatory subunit RPN8 (UniProt Q08723)
# [3] = molecular target: Ubiquitin C-terminal hydrolase RPN11 (UniProt P43588)
# [4] = molecular target: 26S proteasome regulatory subunit RPN5 (UniProt Q12250)
# [5] = molecular target: 26S proteasome regulatory subunit RPN6 (UniProt Q12377)
# Chain of 26S proteasome regulatory subunit RPN6 (Q12377 whole entry): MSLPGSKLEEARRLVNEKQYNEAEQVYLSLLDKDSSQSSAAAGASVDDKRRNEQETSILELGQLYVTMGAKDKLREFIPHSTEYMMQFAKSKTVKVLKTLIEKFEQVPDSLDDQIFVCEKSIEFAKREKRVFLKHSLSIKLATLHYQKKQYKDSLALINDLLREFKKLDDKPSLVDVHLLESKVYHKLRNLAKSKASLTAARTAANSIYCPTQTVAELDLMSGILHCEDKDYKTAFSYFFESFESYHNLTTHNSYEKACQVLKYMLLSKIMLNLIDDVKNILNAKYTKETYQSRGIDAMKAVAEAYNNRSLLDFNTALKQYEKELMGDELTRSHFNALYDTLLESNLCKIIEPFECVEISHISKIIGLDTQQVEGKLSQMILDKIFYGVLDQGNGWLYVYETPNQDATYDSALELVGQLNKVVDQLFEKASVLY
# [6] = molecular target: 26S proteasome regulatory subunit RPN3 (UniProt P40016)
# Chain of 26S proteasome regulatory subunit RPN3 (P40016 whole entry): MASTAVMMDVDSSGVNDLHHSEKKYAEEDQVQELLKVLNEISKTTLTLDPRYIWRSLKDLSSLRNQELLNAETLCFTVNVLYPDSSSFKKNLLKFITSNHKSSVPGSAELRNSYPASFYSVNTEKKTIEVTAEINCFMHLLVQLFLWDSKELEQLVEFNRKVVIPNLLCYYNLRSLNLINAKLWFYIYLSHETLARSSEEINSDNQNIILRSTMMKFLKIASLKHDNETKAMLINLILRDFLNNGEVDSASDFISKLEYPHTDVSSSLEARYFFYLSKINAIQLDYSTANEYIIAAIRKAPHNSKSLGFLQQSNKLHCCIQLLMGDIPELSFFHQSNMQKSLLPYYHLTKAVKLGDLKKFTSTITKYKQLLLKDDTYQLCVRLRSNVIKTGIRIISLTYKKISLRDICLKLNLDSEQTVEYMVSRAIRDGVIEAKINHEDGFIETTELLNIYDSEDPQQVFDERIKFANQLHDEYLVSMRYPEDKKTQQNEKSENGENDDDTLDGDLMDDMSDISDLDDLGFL
# Chain of 26S proteasome regulatory subunit RPN5 (Q12250 whole entry): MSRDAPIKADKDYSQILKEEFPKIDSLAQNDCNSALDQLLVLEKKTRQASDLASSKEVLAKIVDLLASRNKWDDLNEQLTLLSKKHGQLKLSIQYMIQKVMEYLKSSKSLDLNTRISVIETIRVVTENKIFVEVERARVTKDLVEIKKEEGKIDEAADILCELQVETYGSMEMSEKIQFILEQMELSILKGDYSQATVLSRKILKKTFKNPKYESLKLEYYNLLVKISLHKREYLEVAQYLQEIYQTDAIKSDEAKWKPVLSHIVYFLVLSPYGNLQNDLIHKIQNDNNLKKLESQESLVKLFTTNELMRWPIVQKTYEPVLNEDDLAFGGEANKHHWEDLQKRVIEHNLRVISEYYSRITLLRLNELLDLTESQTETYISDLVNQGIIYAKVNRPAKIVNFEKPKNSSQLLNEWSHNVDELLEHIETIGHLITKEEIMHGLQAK
# Chain of 26S proteasome regulatory subunit RPN8 (Q08723 whole entry): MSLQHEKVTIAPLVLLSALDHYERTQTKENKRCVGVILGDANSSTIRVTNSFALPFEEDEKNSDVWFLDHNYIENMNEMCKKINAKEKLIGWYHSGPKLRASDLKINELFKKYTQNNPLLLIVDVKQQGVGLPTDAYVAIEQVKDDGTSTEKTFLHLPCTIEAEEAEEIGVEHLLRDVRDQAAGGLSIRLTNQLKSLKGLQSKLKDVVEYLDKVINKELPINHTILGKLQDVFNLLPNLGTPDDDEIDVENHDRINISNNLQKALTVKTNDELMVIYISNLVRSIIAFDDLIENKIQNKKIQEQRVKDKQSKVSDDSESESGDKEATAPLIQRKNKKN
# Chain of 26S proteasome regulatory subunit RPN7 (Q06103 whole entry): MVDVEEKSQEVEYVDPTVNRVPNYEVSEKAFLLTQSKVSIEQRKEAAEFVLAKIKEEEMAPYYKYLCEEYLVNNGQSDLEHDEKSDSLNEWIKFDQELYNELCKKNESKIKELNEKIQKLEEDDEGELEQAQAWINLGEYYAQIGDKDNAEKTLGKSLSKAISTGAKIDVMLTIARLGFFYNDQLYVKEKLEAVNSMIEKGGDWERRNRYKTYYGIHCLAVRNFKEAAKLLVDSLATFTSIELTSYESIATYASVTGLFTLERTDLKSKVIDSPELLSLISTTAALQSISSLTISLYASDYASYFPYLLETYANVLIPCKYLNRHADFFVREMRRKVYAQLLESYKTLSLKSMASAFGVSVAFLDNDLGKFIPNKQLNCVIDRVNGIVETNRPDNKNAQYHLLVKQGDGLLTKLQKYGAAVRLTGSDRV
# Chain of Ubiquitin C-terminal hydrolase RPN11 (P43588 whole entry): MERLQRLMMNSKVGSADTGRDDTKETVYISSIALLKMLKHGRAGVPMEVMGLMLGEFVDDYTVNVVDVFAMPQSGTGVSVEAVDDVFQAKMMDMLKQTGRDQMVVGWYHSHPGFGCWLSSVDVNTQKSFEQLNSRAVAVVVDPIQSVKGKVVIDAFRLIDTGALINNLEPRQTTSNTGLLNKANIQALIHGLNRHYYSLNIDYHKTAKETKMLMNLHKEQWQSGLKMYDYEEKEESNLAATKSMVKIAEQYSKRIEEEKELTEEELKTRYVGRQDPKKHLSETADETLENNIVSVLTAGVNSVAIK
substance,measurement,setting,value
"26S proteasome regulatory subunit RPN3, P40016",listed as a hit,[1],yes
same,listed as a hit,[2],yes
same,listed as a hit,[3],yes
"Ubiquitin C-terminal hydrolase RPN11, P43588",listed as a hit,[4],yes
same,listed as a hit,[5],yes
same,listed as a hit,[1],yes
"26S proteasome regulatory subunit RPN7, Q06103",listed as a hit,[4],yes
same,listed as a hit,[5],yes
same,listed as a hit,[2],yes
"26S proteasome complex subunit SEM1, O94742",listed as a hit,[6],yes
same,listed as a hit,[2],yes
same,listed as a hit,[3],yes
"26S proteasome regulatory subunit RPN8, Q08723",listed as a hit,[4],yes
same,listed as a hit,[5],yes
"26S proteasome regulatory subunit RPN5, Q12250",listed as a hit,[5],yes
"26S proteasome regulatory subunit RPN9, Q04062",listed as a hit,[4],yes
same,listed as a hit,[2],yes
